From PubChem BioAssay (Tox21)
Inconclusive results are not listed. A number with no mark means an inactive call. The call rests on the fitted dose curve.

molecular target: Beta-2 adrenergic receptor (Homo sapiens) (UniProt P07550); test: Adrenergic beta2 receptor (ADRB2) small molecule antagonists, cell-based qHTS assay (AID 1963592); settings: CHO-ADRB2 cells, isoproterenol-stimulated cAMP HTRF ratio, 0.5 h; series mostly up to 92.4 µM; activity change, negative = inhibition: at the top concentration; further: nearly all actives have a fitted effect of over 50% in size
Excerpt: U.S. Tox21 Program National Center for Advancing Translational Sciences [NCATS] Division of Preclinical Innovation [DPI] U.S. Environmental Protection Agency [EPA] National Institutes of Environmental Health Sciences [NIEHS] National Toxicology Program [NTP] U.S. Food and Drug Administration [FDA] Tox21 Assay Overview: Beta adrenergic receptors (Beta-ARs) belong to the G-protein coupled receptor (GPCR) superfamily, includes three subtypes - beta1, beta2, and beta3. Beta1-AR is the predominant receptor subtype expressed in the heart, and beta2-AR is expressed in the kidney, lung, blood vessel and in the heart, and beta3 is found in the adipocytes. Beta1 and 2 ARs couple to Gs protein and elevate cyclic adenosine mono phosphate (cAMP), which activates protein kinase A and leads to the downstream signaling responsible for the physiological actions. Beta-AR agonists or antagonists are the most prescribed therapeutic agents for heart failure and asthma, and these were one of the first target receptors for the rational drug design. Tox21 10K compound library was screened using the cAMP-Gs dynamic assay (Cisbio Bioassays, Shelton, CT) to identify agonists/antagonists of the Gs-coupled human adrenergic, beta2 receptor (ADRB2) in the CHO-ADRB2 cell line (Codex BioSolutions, Inc. Gaithersburg, MD), which stably over-expresses ADRB2. The principle of cAMP-Gs dynamic assay is based on HTRF technology, which facilitates the fluorescence resonance energy transfer (FRET) between donor Europium cryptate and acceptor d2-labeled cAMP. The cAMP generated within cells competes with the red acceptor, d2-labled cAMP, for binding to the monoclonal anti-cAMP-cryptate (Europium donor). An increase in intracellular cAMP leads to the disruption of FRET signal, and the signal is inversely proportional to the cAMP concentration. Propranolol HCl (Sigma-Aldrich, St. Louis, MO) was used as a positive control in the screening.
Tox21 Assay Protocol Summary: CHO-ADRB2 cells were dispensed at 1,000/well in 4uL assay medium into white/solid 1536-well plates (Greiner Bio-One North America Inc., Monroe, NC) using a Multidrop Combi dispenser (ThermoFisher Scientific, Waltham, MA). The assay plates were incubated at 37C and 5% CO2 for an overnight (18-20hr). Then positive control and test compounds dissolved in DMSO were transferred to the assay plates at 23nL using a Pintool station (Wako, San Diego, CA). Following the compound and positive control transfer, 1uL agonist-stimulation mix containing 1nM Isoproterenol HCl, 100uM IBMX and 25uM Ro-20-1724 was added to each well of the assay plates using BioRAPTR Flying Reagent Dispenser (FRD, Beckman Coulter, Brea, CA). The assay plates were incubated at room temperature for 0.5hr. Then 2.5ul each d2-labled cAMP and anti-cAMP-cryptate solutions were added separately to each well of the assay plates using an FRD and the assay plates were incubated at room temperature for 1hr. The fluorescence signal was measured at two different wavelengths (665nm and 615nm) using an Envision plate reader (Perkin Elmer, Shelton, CT). Data were expressed as the ratio of 665 nm/615 nm.
On the % scale 0 is the no-effect control and ±100 the full control effect.

Chain of Beta-2 adrenergic receptor (Homo sapiens) (P07550 whole entry, looked up): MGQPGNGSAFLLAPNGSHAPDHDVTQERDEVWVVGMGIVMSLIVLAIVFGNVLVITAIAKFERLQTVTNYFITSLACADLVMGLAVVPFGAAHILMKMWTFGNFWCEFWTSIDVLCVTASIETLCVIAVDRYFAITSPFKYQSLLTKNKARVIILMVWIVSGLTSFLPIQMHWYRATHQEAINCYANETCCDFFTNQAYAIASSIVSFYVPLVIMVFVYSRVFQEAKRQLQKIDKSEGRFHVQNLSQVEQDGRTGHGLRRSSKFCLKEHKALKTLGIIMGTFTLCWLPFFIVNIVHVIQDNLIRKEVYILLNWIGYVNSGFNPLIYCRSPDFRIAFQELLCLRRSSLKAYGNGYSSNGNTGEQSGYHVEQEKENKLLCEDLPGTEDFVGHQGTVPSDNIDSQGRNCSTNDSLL

Row | Compound | activity change, negative = inhibition
1 | O=C(O)c1c(O)c(-c2ccccc2)nc2ccccc12 | -12.3% [at 42.5 µM]
2 | O=C(CO)[C@@H](O)[C@H](O)[C@@H](O)CO | 3.32% [at 42.5 µM]
3 | CCCCCCCCCCCC(=O)NCCCN(C)C | -5.79%
4 | COc1cc(C(C)C)ccc1C | -2.77% [at 19 µM]
5 | CN=C(NC#N)NCCSCc1csc(N=C(N)N)n1 | -12.9% [at 42.5 µM]
6 | O=P(O)(O)C(O)(Cc1cccnc1)P(=O)(O)O | 8.23% [at 42.5 µM]
7 | CCC(C)COC(=O)CC(C)C (stereo not given) | 0.263%
8 | O=C(CCCCCCCCC#CI)Oc1ccccc1 | -10.6% [at 42.5 µM]
9 | NC1CCN(c2cccc(Cl)n2)CC1 | -20.8% [at 42.5 µM]
10 | CC(=O)CCc1ccc(O)cc1 | 0.161%
11 | CC(C)C/C=C(\C=O)c1ccccc1 | -3.76%
12 | CCCCCCCCCCCCCCCCCC#N | 2.56%
13 | CCCCCCCCCOC(=O)c1ccccc1C(=O)OCCCCCCCCC | -2.6%
14 | CCCCCC[C@@H](CCC)C(=O)O | 0.935% [at 42.5 µM]
15 | COS(=O)(=O)C(F)(F)F | 0.0365%
16 | CCOC(=O)C1CC(=O)C(=C(O)C2CC2)C(=O)C1 (stereo not given) | -1.52%
17 | Cc1cccc(C(C)(C)C)c1O | 1.6%
18 | COc1ccccc1OC(=O)Oc1ccccc1OC | 1.13% [at 42.5 µM]
19 | CC1=NC(C)OC1C (stereo not given) | 3.04%
20 | COc1c(C)c2c(c(O)c1C/C=C(\C)CCC(=O)O)C(=O)OC2 | 7.42% [at 42.5 µM]

Row | Compound | activity change, negative = inhibition
21 | Cc1cc(O)ccc1N | -13%
22 | CC(C)C[C@H](NC(=O)OCC1c2ccccc2-c2ccccc21)C(=O)O | -13.5%
23 | Cc1ccc(C(=O)c2ccc(CC(=O)O)n2C)cc1 | 1.3% [at 42.5 µM]
24 | CC(C)Oc1ccccc1O | 11.5%
25 | BrCCCCCBr | 1.29%
26 | CCCCC(CC)CN1C(=O)C2C3C=CC(C3)C2C1=O (stereo not given) | -6.37%
27 | CCc1nccnc1C | 10.3%
28 | C[C@H](N)C(=O)N[C@@H](C)C(=O)NC1[C@H]2CN(c3nc4c(cc3F)c(=O)c(C(=O)O)cn4-c3ccc(F)cc3F)C[C@@H]12 (stereo not given in full) | -9.56% [at 42.5 µM]
29 | CN(C)[C@@H]1C(=O)C(C(=O)NCN2CCCC2)=C(O)[C@@]2(O)C(=O)C3=C(O)c4c(O)cccc4[C@@](C)(O)C3C[C@@H]12 (stereo not given in full) | -15.5% [at 42.5 µM]
30 | Cc1ccc2c(c1[N+](=O)[O-])C(=O)c1ccccc1C2=O | 3.9% [at 42.5 µM]
31 | CCCCCC(C)N (stereo not given) | 4.73% [at 42.5 µM]
32 | O=C(NCCc1c[nH]c2ccccc12)c1cccnc1 | -0.807% [at 42.5 µM]
33 | CC(C)c1ccc(C(=O)N=C(N)N)cc1S(C)(=O)=O | -1.71% [at 42.5 µM]
34 | CC(C(=O)O)c1ccc(/C=C2\CCCCC2=O)cc1 (stereo not given) | -0.189% [at 42.5 µM]
35 | CCCCCCCCCCOc1cc2c(=O)c(C(=O)OCC)c[nH]c2cc1OCC | 4.81% [at 8.39 µM]
36 | COc1ccc(/C=C/S(=O)(=O)NC(=O)c2ccc(C)cc2Cl)cc1 | -5.62%
37 | C=Cc1ccccc1 | -8.13%
38 | O=C(CN1CCN(Cc2ccc3c(c2)OCO3)CC1)N1c2ccccc2Sc2ccccc21 | -4.55% [at 42.5 µM]
39 | Nc1ccc(Cl)cc1[N+](=O)[O-] | -8.53%
40 | C=CC(=C)CC/C=C(\C)CCC=C(C)C | 10.9% [at 19 µM]
